This is part of a sample that, as a whole, favours compounds with a hit. Of some 83,000 tested, about 20% had one in any assay.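 Percent growth is the endpoint: 0 to 100 indicates growth inhibition (40 means 60% inhibition), 0 means no net growth, and negative values indicate cell death.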 Values without a mark were called inactive. The source made the active and inactive calls. Rule for the calls: active = growth percent below 10; inactive = the rest.

Holding throughout (assay): NCI-60 one-dose screen, 48 h (100 = growth as untreated, 0 = no growth, -100 = all killed)
For one assay, the system named is HCT-15 colon. Conditions: 10 µM unless noted.
A further assay relates to HT29 colon. Conditions: 10 µM unless noted.
Another assay deals with SNB-19 CNS. Conditions: 10 µM unless noted.
The test system of a further assay is U251 CNS. Conditions: 10 µM unless noted.
Another assay relates to PC-3 prostate. Conditions: 10 µM unless noted.
The next assay deals with SK-MEL-5 melanoma. Conditions: 10 µM unless noted.
Another assay deals with UACC-62 melanoma. The following applies: 10 µM unless noted.
A further assay concerns LOX IMVI melanoma. Conditions: 10 µM.
The subject of a further assay is SK-MEL-28 melanoma. The following applies: 10 µM unless noted.
For another assay, the system named is SK-MEL-2 melanoma. Conditions: 10 µM unless noted.
The subject of another assay is EKVX NSCLC. Conditions: 10 µM unless noted.
In another assay the test system is SN12C renal. The following applies: 10 µM unless noted.
The subject of another assay is UO-31 renal. The following applies: 10 µM unless noted.
The next assay relates to TK-10 renal. The following applies: 10 µM unless noted.
The next assay has as its system ACHN renal. The following applies: 10 µM unless noted.
For the next assay, the system named is CAKI-1 renal. Conditions: 10 µM unless noted.
Another assay has as its system A498 renal. Conditions: 10 µM unless noted.
In a further assay the test system is CCRF-CEM leukemia. Conditions: 10 µM unless noted.
The next assay relates to MOLT-4 leukemia. Conditions: 10 µM unless noted.
The next assay concerns SNB-75 CNS. Conditions: 10 µM unless noted.

For `C=C1CCC2C3(C)COC(c4ccco4)OC3CCC2(C)C1CC(Sc1ccccc1)C1=CCOC1=O` (stereo not drawn), the growth is 3.97% (active) in the assay with HCT-15 colon; 8.59% (active) in the assay with HT29 colon; 86.2% in the assay with SNB-19 CNS; 31.9% in the assay with U251 CNS; 50.2% with PC-3 prostate; 63.4% in the assay on SK-MEL-5 melanoma. Moreover, the growth with UACC-62 melanoma is 30.2%; in the assay on LOX IMVI melanoma, -96.1% (active); in the assay on SK-MEL-28 melanoma, 56.1%; in the assay with SK-MEL-2 melanoma, 80%; in the assay on EKVX NSCLC, 105%; in the assay on SN12C renal it was 21.4%. The growth was 51.8% in the assay with UO-31 renal; 123% with TK-10 renal; 70.3% in the assay on ACHN renal; 88.2% with CAKI-1 renal; 137% with A498 renal; 0.425% (active) in the assay on CCRF-CEM leukemia. Also, the growth in the assay with MOLT-4 leukemia was 16.9%.

In the case of `O=C(Cn1c(/C=C/c2ccccc2)nc2ccccc2c1=O)Nc1ccc(Cl)cc1`, the growth in the assay on HCT-15 colon was 78%; with HT29 colon, 75.5%; with SNB-19 CNS it was 52.8%; in the assay on U251 CNS, 20.1%; with PC-3 prostate it was 72.6%; in the assay on SK-MEL-5 melanoma, 103%. Further, the growth is 90.4% with UACC-62 melanoma; 25.4% in the assay on LOX IMVI melanoma; 108% in the assay on SK-MEL-28 melanoma; 114% with SK-MEL-2 melanoma; 98.6% in the assay on EKVX NSCLC; 19.2% in the assay with SN12C renal. Also, the growth in the assay with UO-31 renal was -24.6% (active); in the assay with TK-10 renal, -12% (active); in the assay with ACHN renal it was -65.6% (active); in the assay on CAKI-1 renal, 20.4%; in the assay with A498 renal, -15.5% (active); in the assay on CCRF-CEM leukemia, 85.6%. Besides, the growth with MOLT-4 leukemia was 86.9%.

Regarding `COc1ccc2c(c1)c(-c1cc3nc(-c4cn(C)c5ncccc45)cc(N)n3n1)cn2C`, the growth with HCT-15 colon was -57.7% (active); in the assay with HT29 colon, -95.5% (active); in the assay with SNB-19 CNS, 22.3%; with U251 CNS, -67% (active); with PC-3 prostate, -1.31% (active); with SK-MEL-5 melanoma, -100% (active). Also, the growth in the assay with UACC-62 melanoma is -89.8% (active); with LOX IMVI melanoma, -100% (active); with SK-MEL-28 melanoma, -97.2% (active); with SK-MEL-2 melanoma, -71.9% (active); in the assay on EKVX NSCLC, -22.8% (active); with SN12C renal, -60.2% (active). Moreover, the growth was -62.1% (active) with UO-31 renal; -27.8% (active) in the assay with TK-10 renal; -100% (active) in the assay on ACHN renal; -35.9% (active) with CAKI-1 renal; 16.6% in the assay with A498 renal; -22% (active) with CCRF-CEM leukemia. Also, the growth in the assay on MOLT-4 leukemia was -42.5% (active).

On to `CCCCSc1nc(Nc2ccc(S(N)(=O)=O)cc2)c(C#N)c(-c2cc(OC)c(OC)c(OC)c2)n1`, for which the growth in the assay on HCT-15 colon was 25.7%; in the assay with HT29 colon, 42%; in the assay with SNB-19 CNS it was 54.5%; in the assay on U251 CNS it was 43.3%; in the assay with PC-3 prostate, 16.7%; with SK-MEL-5 melanoma, 20.5%. Also, the growth in the assay on UACC-62 melanoma was 21.9%; in the assay with LOX IMVI melanoma, 7.76% (active); in the assay on SK-MEL-28 melanoma, 35.1%; in the assay on SK-MEL-2 melanoma, 87.7%; in the assay on EKVX NSCLC, 55.2%; with SN12C renal it was 23.1%. Moreover, the growth in the assay with UO-31 renal was 12.1%; in the assay on TK-10 renal, 82.2%; in the assay with ACHN renal, 12.2%; in the assay with CAKI-1 renal, 34.9%; in the assay with A498 renal, 88.1%; in the assay with CCRF-CEM leukemia, 22.1%. In the assay with MOLT-4 leukemia, the growth is -29.9% (active).

For the molecule `COc1ccc(-c2nc3cc(C)ccc3n2CC(=O)N=Nc2c(O)[nH]c3ccc(Cl)cc23)cc1`, the growth with HCT-15 colon is -71.2% (active); in the assay on HT29 colon, -71.1% (active); in the assay with SNB-19 CNS, 31.4%; in the assay on U251 CNS, -73.9% (active); in the assay on PC-3 prostate it was 9.75% (active); in the assay on SK-MEL-5 melanoma, -36.2% (active). Moreover, the growth was -52.3% (active) with UACC-62 melanoma; -93.4% (active) in the assay on LOX IMVI melanoma; -67.6% (active) in the assay on SK-MEL-28 melanoma; 47.9% in the assay with SK-MEL-2 melanoma; -49.5% (active) with EKVX NSCLC; -62.6% (active) with SN12C renal. Further, the growth was 41.7% in the assay with UO-31 renal; 21.6% in the assay with TK-10 renal; 5.37% (active) in the assay on ACHN renal; 33% in the assay on CAKI-1 renal; 101% in the assay with A498 renal; 54.9% with CCRF-CEM leukemia. Besides, the growth with MOLT-4 leukemia is 11%.

For `CCCCSc1nc(NCCc2c[nH]c3ccccc23)c(C#N)c(-c2ccccc2)n1`, the growth in the assay with HCT-15 colon was 16.8%; with HT29 colon it was 1.16% (active); in the assay with SNB-75 CNS, 70.7%; with U251 CNS, 8.25% (active); in the assay with PC-3 prostate, 13.2%; in the assay with SK-MEL-5 melanoma it was 17.2%. For the same molecule, the growth in the assay with UACC-62 melanoma is 72%; in the assay with LOX IMVI melanoma it was -34% (active); in the assay with SK-MEL-28 melanoma, 81.1%; in the assay on SK-MEL-2 melanoma it was 74%; in the assay on EKVX NSCLC, 32.9%; in the assay with UO-31 renal, 45.5%. Besides, the growth with ACHN renal is 43.2%; in the assay with CAKI-1 renal, 35.2%; with A498 renal, 61.8%; with CCRF-CEM leukemia, 8.29% (active); with MOLT-4 leukemia, 13.8%.

Turning to `CCN(CC)c1ccnc(CNCCSC(c2ccccc2)(c2ccccc2)c2ccc(C)cc2)c1`, the growth is -92.4% (active) in the assay with HCT-15 colon; -80.5% (active) with HT29 colon; -51.2% (active) in the assay on SNB-75 CNS; -76.6% (active) in the assay on PC-3 prostate; -99.6% (active) with SK-MEL-5 melanoma; -96.2% (active) in the assay with UACC-62 melanoma. Besides, the growth is -99.6% (active) in the assay with LOX IMVI melanoma; -97.5% (active) in the assay with SK-MEL-28 melanoma; -92% (active) with SK-MEL-2 melanoma; -84.9% (active) in the assay on EKVX NSCLC; -20.8% (active) with UO-31 renal; -85.7% (active) with TK-10 renal. The growth in the assay with ACHN renal was -53% (active); in the assay on CAKI-1 renal, -92.3% (active); in the assay on A498 renal, -96.8% (active); in the assay on CCRF-CEM leukemia, -40.9% (active); in the assay with MOLT-4 leukemia it was -30.9% (active).

On to `O=c1oc2ccc(Br)cc2cc1C1=CSc2nc3sc4c(c3c(=O)n2N=C1)CCCC4`, for which the growth in the assay on HCT-15 colon is 95.1%; in the assay on HT29 colon, 108%; with SNB-19 CNS, 97%; in the assay on U251 CNS, 99.3%; in the assay on PC-3 prostate, 76.7%; in the assay with SK-MEL-5 melanoma, 96.9%. Besides, the growth in the assay with UACC-62 melanoma was 71.7%; in the assay with LOX IMVI melanoma, 86.4%; with SK-MEL-28 melanoma, 105%; with SK-MEL-2 melanoma, 98.6%; in the assay on EKVX NSCLC it was 97%; with SN12C renal it was 103%. The growth in the assay on UO-31 renal is 69.8%; in the assay on TK-10 renal, 175%; in the assay with ACHN renal it was 99.4%; in the assay with CAKI-1 renal, 96.2%; with A498 renal, 177%; with CCRF-CEM leukemia it was 84.4%. In addition, the growth with MOLT-4 leukemia is 93.2%.

(Values after PubChem BioAssay (NCI).)
